# KDM5B inh – Primary screen for KDM5B Histone Demethylases FDH-coupled qHTS; AID 1347165, 2019; Lysine-specific demethylase 5B (Homo sapiens), Q9UGL1; Potency, µM (titrated, usually from 57.7 µM), actives largely listed as inhibitors; KDM5B demethylase, FDH-coupled NADH fluorescence (FDH is formaldehyde dehydrogenase); actives 2.6% (n = 220,000); active = well fitted inhibition curve with a large enough effect; note: 0% is about no effect; nearly all actives have a fitted effect of over 70% in size
#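 Compound dilutions met 200 nM (final) KDM5BΔAP for 10 min at room temperature before substrate addition. The substrate mix held 12.5 µM H3K4me3 with cofactors 25 µM α-ketoglutarate and 50 µM Fe²⁺. NADH signal gain over 30 min defined activity.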
# The depositor's hits bear a star; i = inactive. The entries come from a sample that favours hits as a whole. Potency is the fitted concentration of half-maximal effect.
SMILES,KDM5B inh
Cn1ccnc1C(=O)NCC1Cn2cccc2C(=O)N1Cc1ccccc1 (centres undefined),i
O=C(NC1CCOC2(CCOCC2)C1)c1ccc(Cl)s1 (centres undefined),i
O=C(NC1CCCCC1)C1CCCN(S(=O)(=O)c2cccc3cccnc23)C1 (centres undefined),i
COc1ccc(-c2ccnc(-c3nnc(C)n3Cc3ccccc3)c2)cc1OC,35.5µM*
CCN(C(=O)c1occc1C)C1CC1,i
CC(C)S(=O)(=O)N1CC(n2cc(C(=O)NCc3ccccc3)nn2)C1,i
COC(=O)[C@@H](Cc1cccnc1)NC(=O)[C@H]1CN(C(=O)c2cccnc2)CCN1C(=O)C1CCCCC1,i
COc1ccc(-c2nn(-c3ccccc3C)cc2CN(C)Cc2cn(C)nc2C)cc1F,i
O=C(CCNS(=O)(=O)c1ccccc1)N1CCCCCC1,i
N#Cc1cccc(NC(=O)O[C@@H]2CO[C@H]3[C@@H]2OC[C@@H]3n2nnnc2SC2CCCC2)c1,i
COc1ccc(OCCN2CCN(C(=O)c3ccc(OC)c(OC)c3)CC2)cc1,i
c1ccc(OCc2noc(CN3CC[C@@H]4CCCC[C@H]4C3)n2)cc1,i
Cc1ccc(SC2CC(C)OC2=O)cc1C (centres undefined),i
Cn1cc(-c2cc(=O)c3ccnc(NCc4ccc5c(c4)OCO5)c3o2)cn1,31.6µM*
O=C(NC1CCCC1)C1(CCO)CCN(Cc2ccccc2)C1 (centres undefined),i
COCCNC(=O)[C@H]1C[C@H](Oc2ccccc2)CN1S(=O)(=O)c1c(C)noc1C,i
CN(C)C[C@@H]1CN(c2ncccn2)C[C@H]1NC(=O)Cc1ccc(F)cc1,28.2µM*
Cc1nc(N2CCC(C(O)c3nccn3C)CC2)c2sccc2n1 (centres undefined),i
CC(C)c1ccc(CC(=O)N2CCCc3ncc(C(=O)NCCc4cnc[nH]4)cc32)cc1,i
COc1cccc(-c2nc3cnccn3c2NCCC(=O)Nc2ccc(F)cc2C)c1,28.2µM*
COC[C@H]1CCCN1C(=O)C[C@@H]1O[C@H](CNC(=O)c2ccccc2)[C@@H](O)[C@H]1O,i
CSc1cccc(NC(=O)CCc2ncc(-c3c(F)cccc3F)o2)c1,i
CCNC(=O)N1Cc2[nH]cnc2C[C@H]1C(=O)NCc1ccccc1,i
Cc1ccc(C(=O)N2CCC(c3nn(-c4ccc(Cl)cc4)c(=O)[nH]3)CC2)cc1,i
CCOc1ccc(NC(=O)C2CC(=O)Nc3c(-c4ccc(F)cc4)cnn32)cc1 (centres undefined),i
SMILES,KDM5B inh
O=C(COc1ccc2c(=O)c(-c3ccccc3Cl)coc2c1)Nc1ccccc1Cl,i
COCCC1(NC(=O)C2CCOCC2)CCN(C(=O)c2cccnc2C)CC1,i
CC(=O)N(Cc1ccco1)CC1C(C)C=C(C)CC1C (centres undefined),i
O=C(Cc1c[nH]c2ncc(-c3ccccc3)cc12)NCCCn1ccnc1,39.8µM*
CC(C)N1C(=O)C2(CCCCC2)C1C(=O)N1CCN(c2ccccc2F)CC1 (centres undefined),i
O=C1[C@@H]2C[C@@H](CN2C2COC2)Oc2ccccc2N1Cc1ccc(OC(F)(F)F)cc1,i
COc1ccccc1-n1nc(-c2c(C)nc3scc(CC(=O)NCc4ccccc4)n3c2=O)cc1C,25.1µM*
Cc1ccc(Nc2cc(C)nc3c(C)c(C)ccc23)cc1,i
Clc1ccc(-c2cnc(CSc3n[nH]c(-c4ccccc4)n3)o2)cc1,i
O=C(c1ccco1)N1N=C(c2ccc(Cl)cc2)CC1c1ccc2nccnc2c1 (centres undefined),i
COc1ccc(-c2cc(C(=O)NCCc3cnc[nH]3)c3c(c2)N(C)CCO3)cc1OC,31.6µM*
CCn1c(CO)nnc1C1CC(NC(=O)NCCc2ccccc2F)C1 (centres undefined),i
CS(=O)(=O)c1ccc(O[C@H]2COCCN(Cc3ccccn3)C2)cc1,i
O=C(CCc1nc2ccccc2s1)NCC1Cn2cccc2CN1Cc1ccccc1 (centres undefined),25.1µM*
Cc1ccc(-c2cc3c(=O)n(CCNC(=O)c4ccc(F)cc4Cl)ccn3n2)cc1C,31.6µM*
CCCCS(=O)(=O)N[C@@H]1CN(c2ncccn2)C[C@H]1CN(C)C,31.6µM*
COc1ccc(-c2ccc3ncc(Nc4ccc(F)c(Cl)c4)n3n2)cn1,i
Cc1cc(-c2cnc(Nc3ccc(F)cc3)c3c2CCO3)ccn1,12.6µM*
CSCCC(NC(=O)c1ccccc1)C(=O)NCc1ccc(C(F)(F)F)cc1 (centres undefined),i
COc1ccc2c(c1)cc(C(=O)N1Cc3[nH]cnc3CC1C(=O)O)n2C (centres undefined),17.8µM*

# Screens as filed in PubChem.
